Measured values as given in PubChem BioAssay (NCATS).
Records with an inconclusive call do not appear. Active and inactive are the calls of the source. The call rests on the fitted dose curve; in most records, active means well fitted inhibition curve with a large enough effect; inconclusive means small, poorly fitted or top-dose-only effect; inactive means flat fitted curve, though single readings scatter.

Experiments:
Test in all cases: qHTS profiling for inhibitors of Plasmodium falciparum proliferation (AID 504749); further: nearly all actives have a fitted effect of over 60% in size
[1] = test system: CP256; details: P. falciparum in erythrocytes, SYBR Green DNA, 72 h; series mostly up to 12.8 µM
Procedure, shortened: (§1)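 P. falciparum-infected erythrocytes (0.3% parasitemia, 2.5% hematocrit) incubated with compound 72 h at 37 C, 5% CO2. Parasite DNA detected by SYBR Green after lysis, overnight at room temperature; normalised to 0.29 uM artemisinin and DMSO.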

[2] = test system: CP262; details: P. falciparum in erythrocytes, SYBR Green DNA, 72 h; series mostly up to 12.8 µM
Procedure, shortened: as §1

[3] = test system: CP265; details: P. falciparum in erythrocytes, SYBR Green DNA, 72 h; series mostly up to 12.8 µM
Procedure, shortened: as §1

[4] = test system: CP266; details: P. falciparum in erythrocytes, SYBR Green DNA, 72 h; series mostly up to 28.7 µM
Procedure, shortened: as §1

[5] = test system: CP268; details: P. falciparum in erythrocytes, SYBR Green DNA, 72 h; series mostly up to 12.8 µM
Procedure, shortened: as §1

[6] = test system: CP269; details: P. falciparum in erythrocytes, SYBR Green DNA, 72 h; series mostly up to 12.8 µM
Procedure, shortened: as §1

[7] = test system: CP286; details: P. falciparum in erythrocytes, SYBR Green DNA, 72 h; series mostly up to 12.8 µM
Procedure, shortened: as §1

[8] = test system: CP291; details: P. falciparum in erythrocytes, SYBR Green DNA, 72 h; series mostly up to 12.8 µM
Procedure, shortened: as §1

[9] = test system: CP297; details: P. falciparum in erythrocytes, SYBR Green DNA, 72 h; series mostly up to 12.8 µM
Procedure, shortened: as §1

[10] = test system: CP305; details: P. falciparum in erythrocytes, SYBR Green DNA, 72 h; series mostly up to 12.8 µM
Procedure, shortened: as §1

[11] = test system: CP315; details: P. falciparum in erythrocytes, SYBR Green DNA, 72 h; series mostly up to 12.8 µM
Procedure, shortened: as §1

[12] = test system: CP325; details: P. falciparum in erythrocytes, SYBR Green DNA, 72 h; series mostly up to 12.8 µM
Procedure, shortened: as §1

[13] = test system: CP329; details: P. falciparum in erythrocytes, SYBR Green DNA, 72 h; series mostly up to 12.8 µM
Procedure, shortened: as §1

[14] = test system: CP335; details: P. falciparum in erythrocytes, SYBR Green DNA, 72 h; series mostly up to 12.8 µM
Procedure, shortened: as §1

[15] = test system: DFO2036; details: P. falciparum in erythrocytes, SYBR Green DNA, 72 h; series mostly up to 12.8 µM
Procedure, shortened: as §1

[16] = test system: DIV14; details: P. falciparum in erythrocytes, SYBR Green DNA, 72 h; series mostly up to 12.8 µM
Procedure, shortened: as §1

[17] = test system: DIV17; details: P. falciparum in erythrocytes, SYBR Green DNA, 72 h; series mostly up to 12.8 µM
Procedure, shortened: as §1

[18] = test system: DIV30; details: P. falciparum in erythrocytes, SYBR Green DNA, 72 h; series mostly up to 12.8 µM
Procedure, shortened: as §1

[19] = test system: Dd2; details: P. falciparum in erythrocytes, SYBR Green DNA, 72 h; series mostly up to 12.8 µM
Procedure, shortened: as §1

[20] = test system: ECU; details: P. falciparum in erythrocytes, SYBR Green DNA, 72 h; series mostly up to 12.8 µM
Procedure, shortened: as §1

[21] = test system: FAB9; details: P. falciparum in erythrocytes, SYBR Green DNA, 72 h; series mostly up to 12.8 µM
Procedure, shortened: as §1

[22] = test system: GB4; details: P. falciparum in erythrocytes, SYBR Green DNA, 72 h; series mostly up to 12.8 µM
Procedure, shortened: as §1

[23] = test system: HB3; details: P. falciparum in erythrocytes, SYBR Green DNA, 72 h; series mostly up to 12.8 µM
Procedure, shortened: as §1

[24] = test system: ICS; details: P. falciparum in erythrocytes, SYBR Green DNA, 72 h; series mostly up to 12.8 µM
Procedure, shortened: as §1

[25] = test system: JCK; details: P. falciparum in erythrocytes, SYBR Green DNA, 72 h; series mostly up to 12.8 µM
Procedure, shortened: as §1

[26] = test system: N140; details: P. falciparum in erythrocytes, SYBR Green DNA, 72 h; series mostly up to 12.8 µM
Procedure, shortened: as §1

[27] = test system: P93_24; details: P. falciparum in erythrocytes, SYBR Green DNA, 72 h; series mostly up to 12.8 µM
Procedure, shortened: as §1

[28] = test system: P94_40; details: P. falciparum in erythrocytes, SYBR Green DNA, 72 h; series mostly up to 12.8 µM
Procedure, shortened: as §1

[29] = test system: PAD; details: P. falciparum in erythrocytes, SYBR Green DNA, 72 h; series mostly up to 12.8 µM
Procedure, shortened: as §1

[30] = test system: PC15; details: P. falciparum in erythrocytes, SYBR Green DNA, 72 h; series mostly up to 12.8 µM
Procedure, shortened: as §1

[31] = test system: PC26; details: P. falciparum in erythrocytes, SYBR Green DNA, 72 h; series mostly up to 12.8 µM
Procedure, shortened: as §1

[32] = test system: PC49; details: P. falciparum in erythrocytes, SYBR Green DNA, 72 h; series mostly up to 12.8 µM
Procedure, shortened: as §1

[33] = test system: SC27B; details: P. falciparum in erythrocytes, SYBR Green DNA, 72 h; series mostly up to 12.8 µM
Procedure, shortened: as §1

[34] = test system: TAB109; details: P. falciparum in erythrocytes, SYBR Green DNA, 72 h; series mostly up to 12.8 µM
Procedure, shortened: as §1

[35] = test system: TAB113; details: P. falciparum in erythrocytes, SYBR Green DNA, 72 h; series mostly up to 12.8 µM
Procedure, shortened: as §1

[36] = test system: TAB165; details: P. falciparum in erythrocytes, SYBR Green DNA, 72 h; series mostly up to 12.8 µM
Procedure, shortened: as §1

[37] = test system: W2; details: P. falciparum in erythrocytes, SYBR Green DNA, 72 h; series mostly up to 12.8 µM
Procedure, shortened: as §1

Measured: Potency

CC1(C)Oc2ccc(C#N)cc2[C@H](N2CCCC2=O)[C@H]1O
inactive: all assays above
